Screening results deposited in PubChem by National Center for Advancing Translational Sciences (NCATS).
The full list was thinned out, with hits kept by preference.
Pf Dd2 growth = blocks in vitro growth of P. falciparum Dd2. Potency, µM (top dose mostly 28.9 µM), inactives show at the top dose activity, negative = inhibition, actives largely listed as inhibitors. P. falciparum Dd2 growth, SYBR Green, 72 h. 120,000 compounds, 4.3% hits; active = well fitted inhibition curve with a large enough effect;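 note: plate controls were DMSO vehicle for no effect and reference drug for full effect; nearly all actives have a fitted effect of over 65% in size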
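Infected erythrocytes (Dd2, 0.3% parasitemia, 2.5% hematocrit final) are added to compound in RPMI-1640/Albumax II medium, grown 72 h at 37C in low oxygen, then lysed with saponin/Triton-X containing SYBR Green and read by fluorescence.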
* marks the source's active call; other numbers are inactive results; i = inactive; [ ] = another dose, or the depositor's remark. Potency is the fitted concentration of half-maximal effect.

SMILES	Pf Dd2 growth
CCN(Cc1nc(C)no1)C(=O)c1cc(COc2ccccc2F)[nH]n1	-11%
O=C1CC(c2ccccc2)N(Cc2ccccn2)CCCCCN1 (configuration not stated)	-17%
O=C(Cn1ncc2c3ccccc3n(Cc3ccccc3F)c2c1=O)NC1CCCCCC1	-24%
CCc1ccccc1NC(=O)Cn1c(=O)ccc2cc(S(=O)(=O)N3CCCC3)ccc21	10%
CCN(CC)C(=O)c1coc(COc2ccc3c(c2)C(c2ccc(C)cc2)N(C(=O)C2CC2)CC3)n1 (configuration not stated)	i
O=C(N[C@H]1CCN2C(=O)c3cc(/C=C/c4ccc(O)cc4)ccc3NC(=O)[C@H]12)c1cnccn1	-21%
COCCNC(=O)c1ccc(OC2CCN(S(C)(=O)=O)CC2)c(Cl)c1	-2%
CC1(C)[C@H](Cc2cc(CN3CCCCC3)on2)C[C@@H]1NCc1ccccn1	-6%[44.1 µM]
O=C(NCC1CCN(Cc2cccc(Cl)c2)CC1)Nc1cc(Cl)ccc1Cl	i
CCOc1ccccc1CN1CCCCCCNC(=O)CC1	i
COc1ccc(C2CC(=O)N(Cc3ccc(F)cc3)c3ccccc3S2)cc1 (configuration not stated)	i
OC(COc1ccccc1-c1ccncc1)CN1CCOCC1 (configuration not stated)	-12%
COc1ccc(C(=O)N2CCCC2)c(OC2CCN(C(=O)c3ccn[nH]3)CC2)c1	-11%
CC(C)CNC(=O)c1cc(C2CC2)nc2onc(C3CCCNC3)c12 (configuration not stated)	-23%
CNC(=O)[C@@H]1C[C@H](n2cc(C(C)(C)NC(=O)c3ccccc3OC)nn2)CN1	7%
CCc1ccc(C(=O)N2C[C@@H](COC)[C@H](c3nc(COC)no3)C2)cc1	i
Cn1ncc(N2CCCC(CC(=O)N3CCSCC3)C2)cc1=O (configuration not stated)	-9%
O=C(c1cc(COc2c(F)cccc2F)on1)N1CCCCC1CCc1ccccc1 (configuration not stated)	-17%
CCOc1cccc(-c2nc(C3CCOC3)no2)c1 (configuration not stated)	15%
COc1ccc(C(=O)NC2CCN(c3cn[nH]c(=O)c3)CC2)cc1OC	9%
O=C1CCN(S(=O)(=O)c2ccccc2)CCCC(C(=O)NCc2cccnc2)CCN1 (configuration not stated)	-3%
Clc1cccc(-c2cnc([C@@H]3COCCN3C3CCCCC3)[nH]2)c1	11µM*
C=CCC1(CO)CCCN(CCOc2ccc(C)cc2Cl)C1 (configuration not stated)	8.9µM*
O=C(Cn1nc2n(c1=O)CCCC2)N1CCN(c2ccccc2F)CC1	-17%
COc1ccc(NC(=O)Cn2cccc2-c2nc(-c3ccc(F)cc3)no2)cc1	2.5µM*
SMILES	Pf Dd2 growth
O=C(CN1C(=O)NC2(CCOCC2)C1=O)NCc1ccc(Cl)cc1	51%
CCOC(=O)C1(Cc2ccc(Cl)cc2)CCN(C(=O)c2ccc(C)s2)CC1	-15%
Cc1ccc(NC2=C(c3ccc(C(F)(F)F)cc3)C(=O)c3ccccc32)cc1C	0.79µM*
COc1ccc(CNC(=O)N2CC3CC(C2)[C@H]2CCCC(=O)N2C3)cc1 (some centres not stated)	-4%
COc1ccc(C(=O)N2CCC3(CC2)NC(=O)N(c2ccccc2)N3)cc1	7%
Cc1ccc(NC(=O)N(Cc2cn(C)c3ccccc23)C2CCCCC2)cc1C	3.5µM*
COc1ccc(C(=O)N2CC[C@H]3CC(=O)N(CCc4cnc[nH]4)CC[C@H]3C2)cc1	i
COc1ccc(CNC(=O)C(C)Sc2nc(-c3ccccc3)cc(C(F)(F)F)n2)cc1 (configuration not stated)	-18%
Cc1noc(C)c1CN1CCc2nc(C(=O)Nc3ccccc3)oc2CC1	i
CCN(CC)C(=O)CSc1nc(-c2ccc(C)cc2)nc2c1Cc1c(CO)cnc(C)c1O2	10µM*
Cn1cnc(C(=O)N2[C@@H]3CC[C@H]2CC(NC(=O)c2ccc(F)cc2)C3)c1 (some centres not stated)	-21%
Cc1ccc(-c2cn3c(n2)CO[C@@H](CNS(C)(=O)=O)C3)cc1	-1%[44.1 µM]
COc1cccc(NC(=O)c2cc3c(N4CCCC4)nc(C)cn3n2)c1	-5%
CC[C@H]1CN(S(=O)(=O)c2ccc(OC)cc2)CC[C@H]1CC(=O)NCc1cccnc1	i
COc1ccc(-c2cn3c(n2)sc2cc(C(=O)Nc4cc(Cl)ccc4C)ccc23)cc1	-16%
COc1ccc(C2Cn3nnc(C(=O)Nc4cc(C)ccc4F)c3CO2)cc1 (configuration not stated)	11µM*
